# According to PubChem BioAssay AID463173 (ICCB-Longwood Screening Facility, Harvard Medical School, 2010):
# Screen size: about 52,000 compounds; about 4,300 (8.3%) were called active. Cut-off read from the data, not from the text of the source: active = survival mostly below about 52% (no sharp cut-off); inactive = mostly above about 56%. For the sample, actives were picked, then their nearest neighbours and some compounds at random.
# Tested on: DeltatarO mutant
# Experiment: growth inhibition of S. aureus wild type versus tarO mutant, primary screen, teichoic acid synthesis inhibitors, RN4220, OD600 (AID 463173)
# Conditions: OD600, 18 h, active compounds read low, screened at 18.75 µg/mL (by protocol)
row,SMILES,survival
1,Cc1n[nH]c(=S)n1CC(=O)n1c2c(c3ccccc31)CCCC2,91% (inactive)
2,CCC(=O)Nc1cc(-c2cccc(C)c2)nn1-c1ccccc1,83% (inactive)
3,CCOc1ccc(CNCCNC(=O)c2nonc2N)cc1,84% (inactive)
4,Cc1ccc(Nc2nnc(-c3ccc(C)c(S(=O)(=O)N4CCN(C)CC4)c3)c3ccccc23)cc1,80% (inactive)
5,CCc1ccc(CNC(=O)c2ccc(-c3nc(CSc4ccc(C)cc4)c(C)o3)cc2)cc1,67% (inactive)
6,O=C(CN1C(=O)CSc2ccc(S(=O)(=O)N3CCCCC3)cc21)NCc1ccc(F)cc1Cl,79% (inactive)
7,COc1cc(NC(=O)N2CCSc3ccccc32)cc(OC)c1OC,52% (active)
8,COc1cccc(C(=O)Nc2nnc(S(=O)(=O)N3CCCC3)s2)c1,33% (active)
9,COc1ccc(CCNC(=O)c2ccc3c(c2)N(Cc2cccc(Cl)c2)C(=O)c2ccccc2S3=O)cc1OC (stereo not drawn),94% (inactive)
10,COc1cc(C(Nc2ccc(S(=O)(=O)N3CCCC3)cc2)C(=O)NC(C)(C)C)cc(OC)c1OC (stereo not drawn),77% (inactive)
11,CCOC(=O)c1c(C)[nH]c(C)c1S(=O)(=O)N1CCC(C(=O)NCc2ccc(F)cc2)CC1,6% (active)
12,O=C(NCc1ccc2c(c1)CCN2C(=O)c1ccccc1)c1ccccc1,79% (inactive)
13,Cc1c(Cl)cccc1NC(=O)c1cccc(NC(=O)N2CCSc3ncccc32)c1,80% (inactive)
14,Cc1cc(F)ccc1NC(=O)c1csc2c1CCC(C)C2 (stereo not drawn),89% (inactive)
15,O=C(Nc1ccccc1)C(Cc1ccccc1)N1Cc2ccccc2C1=O (stereo not drawn),77% (inactive)
16,Cc1cccc(C(=O)Nc2sc3c(c2C(=O)NCc2ccco2)CCCC3)c1,83% (inactive)
17,Cn1nc(C(=O)NCc2ccccc2)c2c1-c1ccccc1S(=O)(=O)C2,85% (inactive)
18,CCOC(=O)Cc1nnc2c(Nc3cc(C)ccc3C)nc3nonc3n12,101% (inactive)
19,COc1ccc(-c2cn3cccnc3n2)cc1NC(=O)Nc1ccc(Cl)cc1,84% (inactive)
20,Cc1ccc2nc(Cl)c3cc(C(=O)NCCCN4CCC(C)CC4)sc3c2c1,125% (inactive)
21,CCCN(CCC)CCNC(=O)C1CCN(c2nc3ccc(CC)cc3s2)CC1,43% (active)
22,CCOC(=O)C1CCN(c2nc3c(S(=O)(=O)c4ccc(Br)cc4)nnn3c3ccsc23)CC1,76% (inactive)
23,Cc1ccc(-c2nnn3c2nc(NCCc2ccc(Cl)cc2)c2ccccc23)cc1,82% (inactive)
24,CC(C)NS(=O)(=O)c1ccc2nc(NC(=O)c3cncc(Br)c3)sc2c1,87% (inactive)

row,SMILES,survival
1,COc1cc(OC)cc(C(=O)Nc2ccc(-c3nc4cc(C(C)C)ccc4o3)cc2)c1,45% (active)
2,Cc1cccc(N2CCN(C(=O)c3cnc4c(C)cccn4c3=O)CC2C)c1 (stereo not drawn),32% (active)
3,Cc1ccc2c(c1)C(=O)C(=O)N2Cc1ccc(OCCC(C)C)cc1,93% (inactive)
4,Cc1ccccc1-c1nnc(SCC(=O)N(C)c2ccccc2)o1,79% (inactive)
5,CN(C)c1ccc(CNC(=O)C2CCN(S(=O)(=O)c3cn(C)cn3)CC2)cc1,0% (active)
6,COc1ccc(-c2nnn3c2nc(NCc2ccccc2)c2ccccc23)cc1,89% (inactive)
7,Cc1cccc(NS(=O)(=O)c2ccc(Cl)c(C(=O)Nc3ccccc3C)c2)c1,71% (inactive)
8,CCOc1ccc(-n2c(C)nc3cc(C(=O)NCCC4=CCCCC4)ccc32)cc1,-4% (active)
9,Cc1cccc(C(=O)OCc2cc(=O)n3nc(-c4cccs4)sc3n2)c1,101% (inactive)
10,CCOCCCNC(=O)c1ccc(NC(=O)N2CCCCc3ccccc32)cc1,89% (inactive)
11,CCn1c2ccccc2c2cc(NC(=O)COc3ccc(C)c(C)c3)ccc21,119% (inactive)
12,CCCCn1cc(S(=O)(=O)c2ccc(Cl)cc2)c(=O)c2cc(F)c(N3CCCC(C)C3)cc21 (stereo not drawn),117% (inactive)
13,COc1ccccc1C1Nc2ccccc2-n2c(-c3ccccc3)c3c(=O)n(C)c(=O)n(C)c3c21 (stereo not drawn),53% (inactive)
14,Cn1c(=O)c2c(ncn2CC(=O)Nc2cccc(C(F)(F)F)c2)n(C)c1=O,71% (inactive)
15,CC(=O)c1cccc(NC(=O)c2sc3nc4c(cc3c2N)CCCC4)c1,60% (inactive)
16,Cc1ccccc1CS(=O)(=O)Cc1ccc(C(=O)NCCc2ccccc2)o1,86% (inactive)
17,O=C(CCCn1c(=O)c2sccc2n(Cc2cccc(Cl)c2)c1=O)NCc1ccc2c(c1)OCO2,64% (inactive)
18,Cc1cc(C)c2c(=O)c3c(oc2c1)C(=O)N(Cc1ccco1)C3c1ccccc1F (stereo not drawn),106% (inactive)
19,O=C(/C=N/O)NCCN1CCCCC1,98% (inactive)
20,COc1ccc(OC)c(CCNC(=O)c2cc3c(=O)n(C)c4ccccc4c3n2C)c1,43% (active)
21,CCCn1cc(S(=O)(=O)c2cccc(Cl)c2)c(=O)c2cc(F)c(N3CCOCC3)cc21,74% (inactive)
22,COC(=O)c1ccc(Cn2nc(-c3ccc(C)cc3)ccc2=O)cc1,133% (inactive)
23,COc1cccc(-c2nc(SCC(=O)NCC3CCCO3)c(-c3ccc(Cl)cc3)[nH]2)c1 (stereo not drawn),63% (inactive)
24,COCCCNC(=O)c1nn(C)c2c1CS(=O)(=O)c1ccccc1-2,99% (inactive)

row,SMILES,survival
1,Cc1ccc2c(=O)cc(C(=O)Nc3sc4c(c3C(=O)NCc3ccccc3)CCCC4)oc2c1C,89% (inactive)
2,O=C(COc1ccc(Cl)cc1)OCc1cc(=O)n2nc(C3CC3)sc2n1,83% (inactive)
3,O=C(Nc1cccc(Cl)c1N1CCOCC1)c1ccco1,90% (inactive)
4,c1ccc(Cn2ncc3c(N4CCCCC4)ncnc32)cc1,77% (inactive)
5,CCN(C(=O)c1cc2c(Cl)nc3ccc(C)cc3c2s1)c1cc(OC)ccc1OC,61% (inactive)
6,O=C(CSC1=Nc2ccccc2N=C(c2ccc(F)cc2)C1)NCc1ccc(Cl)cc1,72% (inactive)
7,O=c1cc2nc(-c3ccccc3F)nc(SCc3ccc(Br)cc3)n2[nH]1,0% (active)
8,CCOC(=O)c1[nH]c(C)c(CCC(=O)Nc2cc(Cl)ccc2C)c1C,73% (inactive)
9,Cc1cccc2sc(N(Cc3cccnc3)C(=O)Cc3ccccc3)nc12,81% (inactive)
10,Cc1ccc(O)c(NC(=O)COCc2cc(-c3ccco3)on2)c1,95% (inactive)
11,CCCCN(C)CCNC(=O)c1cc(-c2ccc(Cl)s2)nc2ccccc12,62% (inactive)
12,CCOc1ccc(CNC(=O)CSc2nnc(C)c3c(C)n(-c4ccc(Cl)cc4)nc23)cc1,91% (inactive)
13,COc1cc(Cl)c(C)cc1NC(=O)c1cc(S(=O)(=O)N2CCCC2)ccc1F,37% (active)
14,Cc1ccc(C)c(N2CCN(C(=O)c3ccc4[nH]c(C)c(C)c4c3)CC2)c1,80% (inactive)
15,Cc1ccc(OCC(=O)NCC2(N(C)C)CCCCC2)cc1C,83% (inactive)
16,O=C(Cn1ncc2c(=O)oc3ccccc3c21)N1CCN(c2ccc(Cl)cc2)CC1,93% (inactive)
17,CC(C)COc1ccc(C(=O)Nc2cccc(-c3nc4ccccc4[nH]3)c2)cc1,43% (active)
18,COc1ccc(NC(=O)Cn2nnc3sc4c(c3c2=O)CCCC4)cc1,61% (inactive)
19,CC1CCN(c2oc(-c3cccs3)nc2S(=O)(=O)c2ccccc2)CC1,35% (active)
20,CCNc1ccc(-c2nc(-c3ccco3)no2)cc1[N+](=O)[O-],51% (inactive)
21,Cc1ccc(C)c(N2CCN(C(=O)C3CCCN(Cc4nc(-c5cccc(Cl)c5)oc4C)C3)CC2)c1 (stereo not drawn),78% (inactive)
22,CSc1nnc(-c2ccncc2)n1C,97% (inactive)
23,Cc1cccc(N(C)S(=O)(=O)c2cc(-c3cnc(C4CC4)o3)ccc2C)c1,100% (inactive)
24,COc1ccc(CCNC(=O)c2cc(Sc3cccc(Cl)c3)nc3ccccc23)cc1OC,89% (inactive)

row,SMILES,survival
1,CCc1ccccc1N(C)C(=O)c1cn(CC(C)C)c(=O)c2cc(OC)c(OC)cc12,73% (inactive)
2,CCn1c(=O)cc(SCC(=O)NCc2ccc(OC)cc2OC)c2ccccc21,66% (inactive)
3,Cc1ccc(NC2=C(c3ccc(C(F)(F)F)cc3)C(=O)c3ccccc32)cc1C,69% (inactive)
4,Cc1c(C(=O)OCc2ccccc2)[nH]c2c1C(=O)CC(c1ccc(C(C)(C)C)cc1)C2 (stereo not drawn),91% (inactive)
5,COc1cc(/C=C(\C#N)c2nc3ccccc3[nH]2)ccc1OCc1ccc(F)cc1,70% (inactive)
6,COC(=O)c1c(NC(=O)C(C)Oc2ccc(Cl)c(C)c2)sc(C)c1C (stereo not drawn),15% (active)
7,Cc1ccc(NC(=O)CSc2nc3n[nH]c(C)c3c(=N)n2-c2cccc(C)c2)cc1,-5% (active)
8,COc1ccccc1CCNC(=O)Cc1c(C)c2ccc(O)cc2oc1=O,57% (inactive)
9,CCn1c(C(=O)NCc2ccccc2Cl)cc2sc(Cl)cc21,63% (inactive)
10,CCc1ccccc1NC(=O)C(C)n1nc(-c2ccc(C)c(C)c2)ccc1=O (stereo not drawn),54% (inactive)
11,COc1ccc(-c2nn3c(-c4ccccc4C)nnc3c3ccccc23)cc1,2% (active)
12,Cc1ccc(/C=C/c2onc(C)c2S(=O)(=O)N2CCC(C(=O)NCc3ccc(Cl)cc3)CC2)cc1,93% (inactive)
13,CCc1nn2c(=O)cc(COC(=O)c3ccc(NC(=O)CCc4ccccc4)cc3)nc2s1,99% (inactive)
14,CCOC(=O)c1c(NC(=O)c2cc(C(C)C)on2)sc(C(C)=O)c1C,123% (inactive)
15,O=C(c1cccs1)N(Cc1nc2sc3c(c2c(=O)[nH]1)CCCC3)C1CCCC1,45% (active)
16,CC(C)c1ccccc1NC(=O)CN1C(=O)c2cccc3cccc1c23,40% (active)
17,COc1ccc(CNc2nc3ccccc3c3nc(-c4ccccc4)nn23)cc1,35% (active)
18,O=C(NCc1ccco1)c1ccc2c(c1)N(Cc1ccc(Cl)cc1)C(=O)c1ccccc1S2(=O)=O,89% (inactive)
19,Cn1cc(-c2cc3n(n2)CCC(=O)N3CCCC(=O)Nc2ccc(F)cc2F)c2ccccc21,128% (inactive)
20,Cc1cc(N)c(O)cc1C,61% (inactive)
21,CCOC(=O)N1CCC(NC(=O)c2cnn(-c3ccc(OC)cc3)c2C2CCN(C(=O)OC(C)(C)C)CC2)CC1,84% (inactive)
